# Source: ChEMBL document CHEMBL2218924, “A broad activity screen in support of a chemogenomic map for kinase signalling research and drug discovery” (Biochem J, 2013)
# Key:
# [1] = target: T1, Serine/threonine-protein kinase TBK1 (Homo sapiens) (UniProt Q9UHD2); details: at 10 µM
# T1 sequence (whole entry): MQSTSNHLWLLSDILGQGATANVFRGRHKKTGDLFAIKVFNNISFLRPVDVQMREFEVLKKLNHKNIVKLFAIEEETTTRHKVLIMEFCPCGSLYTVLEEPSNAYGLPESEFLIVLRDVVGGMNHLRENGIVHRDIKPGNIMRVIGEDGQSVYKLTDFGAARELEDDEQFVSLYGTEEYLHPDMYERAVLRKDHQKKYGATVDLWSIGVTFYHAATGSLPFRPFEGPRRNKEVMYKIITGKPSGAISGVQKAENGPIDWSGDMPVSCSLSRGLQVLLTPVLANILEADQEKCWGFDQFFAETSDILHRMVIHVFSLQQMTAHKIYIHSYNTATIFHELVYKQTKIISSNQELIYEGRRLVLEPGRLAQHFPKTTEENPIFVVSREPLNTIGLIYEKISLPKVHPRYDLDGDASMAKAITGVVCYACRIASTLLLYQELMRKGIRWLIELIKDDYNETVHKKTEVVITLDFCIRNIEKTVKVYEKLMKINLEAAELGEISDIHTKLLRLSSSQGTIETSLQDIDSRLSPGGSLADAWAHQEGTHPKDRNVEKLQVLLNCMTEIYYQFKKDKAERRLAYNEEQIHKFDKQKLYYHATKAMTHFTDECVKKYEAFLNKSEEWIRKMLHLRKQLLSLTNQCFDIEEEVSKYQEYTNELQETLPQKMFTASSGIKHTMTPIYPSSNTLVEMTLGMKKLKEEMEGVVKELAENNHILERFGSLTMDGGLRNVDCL
# [2] = target: T2, TGF-beta receptor type-1 (Homo sapiens) (UniProt P36897); details: at 1 µM
# T2 sequence (whole entry): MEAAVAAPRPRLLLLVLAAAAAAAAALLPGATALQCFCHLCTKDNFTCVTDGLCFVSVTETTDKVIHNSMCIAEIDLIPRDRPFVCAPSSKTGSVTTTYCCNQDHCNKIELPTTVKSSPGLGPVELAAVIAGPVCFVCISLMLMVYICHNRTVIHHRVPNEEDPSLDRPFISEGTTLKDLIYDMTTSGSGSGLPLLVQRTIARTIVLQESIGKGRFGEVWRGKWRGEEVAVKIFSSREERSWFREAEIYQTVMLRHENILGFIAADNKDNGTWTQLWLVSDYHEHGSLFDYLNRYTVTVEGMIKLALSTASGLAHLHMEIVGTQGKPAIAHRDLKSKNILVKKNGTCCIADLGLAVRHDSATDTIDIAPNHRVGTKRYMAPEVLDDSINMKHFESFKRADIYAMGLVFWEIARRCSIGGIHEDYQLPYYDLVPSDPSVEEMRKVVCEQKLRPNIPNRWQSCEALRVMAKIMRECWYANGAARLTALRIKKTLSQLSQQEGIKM
# [3] = target: T2, TGF-beta receptor type-1 (Homo sapiens); details: at 10 µM
# [4] = target: Insulin-like growth factor 1 receptor (Homo sapiens) (UniProt P08069); details: at 1 µM
# Sequence of Insulin-like growth factor 1 receptor (Homo sapiens) (P08069 31-736 limits assumed): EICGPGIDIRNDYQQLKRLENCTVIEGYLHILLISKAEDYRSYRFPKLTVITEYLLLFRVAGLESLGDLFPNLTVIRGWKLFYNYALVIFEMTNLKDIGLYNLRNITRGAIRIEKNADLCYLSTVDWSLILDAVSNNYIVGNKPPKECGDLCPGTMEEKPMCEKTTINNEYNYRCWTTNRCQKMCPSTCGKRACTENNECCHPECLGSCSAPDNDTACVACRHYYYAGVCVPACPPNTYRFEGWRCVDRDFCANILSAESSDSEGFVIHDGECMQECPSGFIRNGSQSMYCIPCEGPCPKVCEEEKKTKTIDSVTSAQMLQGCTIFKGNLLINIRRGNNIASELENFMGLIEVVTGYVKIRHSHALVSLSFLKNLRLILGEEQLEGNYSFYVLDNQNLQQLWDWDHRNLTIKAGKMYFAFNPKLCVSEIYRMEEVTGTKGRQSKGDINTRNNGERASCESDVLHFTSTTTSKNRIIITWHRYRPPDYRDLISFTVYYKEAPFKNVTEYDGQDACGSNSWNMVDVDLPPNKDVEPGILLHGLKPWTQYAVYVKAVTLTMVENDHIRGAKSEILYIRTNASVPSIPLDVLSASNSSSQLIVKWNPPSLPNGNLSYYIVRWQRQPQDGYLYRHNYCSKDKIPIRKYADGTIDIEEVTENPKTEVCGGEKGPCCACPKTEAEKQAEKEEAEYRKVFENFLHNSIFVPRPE
# Sequence of Insulin-like growth factor 1 receptor (Homo sapiens) (P08069 741-1367 limits assumed): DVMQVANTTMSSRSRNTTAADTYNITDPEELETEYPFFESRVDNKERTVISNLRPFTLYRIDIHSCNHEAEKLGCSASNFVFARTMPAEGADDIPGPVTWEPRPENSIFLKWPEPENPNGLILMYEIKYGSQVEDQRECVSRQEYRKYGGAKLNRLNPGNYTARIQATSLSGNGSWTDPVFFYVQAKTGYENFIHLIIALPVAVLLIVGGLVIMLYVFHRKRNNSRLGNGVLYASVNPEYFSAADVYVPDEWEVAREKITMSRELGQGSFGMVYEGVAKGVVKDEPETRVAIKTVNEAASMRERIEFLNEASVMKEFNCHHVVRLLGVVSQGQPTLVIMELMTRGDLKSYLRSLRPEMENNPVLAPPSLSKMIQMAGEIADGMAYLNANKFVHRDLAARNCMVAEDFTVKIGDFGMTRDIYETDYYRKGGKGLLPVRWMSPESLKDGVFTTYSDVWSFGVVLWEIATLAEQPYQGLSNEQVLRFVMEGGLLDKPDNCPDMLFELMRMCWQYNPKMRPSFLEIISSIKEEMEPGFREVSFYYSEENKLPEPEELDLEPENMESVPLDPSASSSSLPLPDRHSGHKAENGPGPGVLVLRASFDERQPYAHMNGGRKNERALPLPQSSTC
# [5] = target: Insulin-like growth factor 1 receptor (Homo sapiens) (UniProt P08069); details: at 10 µM
# [6] = target: T3, Inhibitor of nuclear factor kappa-B kinase subunit alpha (Homo sapiens) (UniProt O15111); details: at 1 µM
# T3 sequence (whole entry): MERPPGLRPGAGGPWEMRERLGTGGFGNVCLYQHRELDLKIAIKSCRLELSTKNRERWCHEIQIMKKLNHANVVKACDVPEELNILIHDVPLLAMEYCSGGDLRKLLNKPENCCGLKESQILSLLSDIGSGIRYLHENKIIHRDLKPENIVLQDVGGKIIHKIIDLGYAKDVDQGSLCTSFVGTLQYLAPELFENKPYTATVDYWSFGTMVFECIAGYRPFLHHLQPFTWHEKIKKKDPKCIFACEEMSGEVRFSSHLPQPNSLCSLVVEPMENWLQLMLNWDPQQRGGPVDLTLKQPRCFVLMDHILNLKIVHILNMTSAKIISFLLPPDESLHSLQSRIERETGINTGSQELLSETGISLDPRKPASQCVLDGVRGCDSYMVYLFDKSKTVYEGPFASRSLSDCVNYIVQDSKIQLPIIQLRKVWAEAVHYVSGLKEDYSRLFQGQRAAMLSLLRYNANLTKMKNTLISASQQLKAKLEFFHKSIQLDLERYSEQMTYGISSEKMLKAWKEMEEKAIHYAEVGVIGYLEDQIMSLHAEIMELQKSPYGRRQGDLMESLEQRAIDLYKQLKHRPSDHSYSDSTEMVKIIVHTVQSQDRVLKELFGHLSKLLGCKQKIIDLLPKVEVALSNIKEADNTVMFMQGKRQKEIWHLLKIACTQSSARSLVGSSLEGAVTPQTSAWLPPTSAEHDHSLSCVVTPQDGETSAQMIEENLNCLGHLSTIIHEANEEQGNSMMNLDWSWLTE
# [7] = target: T3, Inhibitor of nuclear factor kappa-B kinase subunit alpha (Homo sapiens); details: at 10 µM
# [8] = target: T4, Inhibitor of nuclear factor kappa-B kinase subunit beta (Homo sapiens) (UniProt O14920); details: at 1 µM
# T4 sequence (whole entry): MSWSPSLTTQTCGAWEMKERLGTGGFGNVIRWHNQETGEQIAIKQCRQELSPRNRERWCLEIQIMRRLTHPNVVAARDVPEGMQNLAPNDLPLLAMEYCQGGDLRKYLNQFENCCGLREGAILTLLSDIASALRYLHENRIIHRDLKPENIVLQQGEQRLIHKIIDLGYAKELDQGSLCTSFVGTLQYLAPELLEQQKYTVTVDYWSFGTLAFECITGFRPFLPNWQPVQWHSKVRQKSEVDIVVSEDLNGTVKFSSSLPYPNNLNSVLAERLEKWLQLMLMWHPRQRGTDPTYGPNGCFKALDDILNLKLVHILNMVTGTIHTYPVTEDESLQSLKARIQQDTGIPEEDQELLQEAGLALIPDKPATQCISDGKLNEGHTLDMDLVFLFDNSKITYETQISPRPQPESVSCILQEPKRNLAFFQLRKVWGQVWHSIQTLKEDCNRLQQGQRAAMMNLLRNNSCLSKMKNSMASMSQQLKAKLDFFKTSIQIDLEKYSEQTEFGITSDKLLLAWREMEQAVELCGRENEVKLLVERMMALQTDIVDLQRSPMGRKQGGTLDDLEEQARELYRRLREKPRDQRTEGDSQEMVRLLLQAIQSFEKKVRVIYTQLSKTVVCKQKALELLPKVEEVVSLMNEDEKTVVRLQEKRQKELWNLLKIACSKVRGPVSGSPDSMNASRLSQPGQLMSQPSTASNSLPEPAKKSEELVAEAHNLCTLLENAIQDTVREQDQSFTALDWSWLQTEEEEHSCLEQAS
# [9] = target: T4, Inhibitor of nuclear factor kappa-B kinase subunit beta (Homo sapiens); details: at 10 µM
# [10] = target: Insulin receptor (Homo sapiens) (UniProt P06213); details: at 1 µM
# Sequence of Insulin receptor (Homo sapiens) (P06213 28-758 limits assumed): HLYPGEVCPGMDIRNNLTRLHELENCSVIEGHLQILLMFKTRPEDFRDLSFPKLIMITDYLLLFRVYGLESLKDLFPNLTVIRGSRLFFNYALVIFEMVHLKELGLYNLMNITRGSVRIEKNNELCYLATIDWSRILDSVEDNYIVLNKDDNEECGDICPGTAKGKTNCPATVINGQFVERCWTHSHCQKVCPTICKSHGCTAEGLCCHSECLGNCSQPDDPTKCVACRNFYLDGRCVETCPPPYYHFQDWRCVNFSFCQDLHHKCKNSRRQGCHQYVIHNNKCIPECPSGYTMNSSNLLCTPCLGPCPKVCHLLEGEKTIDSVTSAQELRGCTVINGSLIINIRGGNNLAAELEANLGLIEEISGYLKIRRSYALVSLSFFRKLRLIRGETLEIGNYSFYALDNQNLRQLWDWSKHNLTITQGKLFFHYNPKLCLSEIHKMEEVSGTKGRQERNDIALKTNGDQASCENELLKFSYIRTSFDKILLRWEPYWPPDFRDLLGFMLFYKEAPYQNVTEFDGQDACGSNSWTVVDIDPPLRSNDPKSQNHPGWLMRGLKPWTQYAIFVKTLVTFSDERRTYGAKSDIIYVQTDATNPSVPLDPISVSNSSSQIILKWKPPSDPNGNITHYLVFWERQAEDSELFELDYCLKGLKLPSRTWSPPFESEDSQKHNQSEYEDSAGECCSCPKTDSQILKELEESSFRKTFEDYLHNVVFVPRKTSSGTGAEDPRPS
# Sequence of Insulin receptor (Homo sapiens) (P06213 763-1382 limits assumed): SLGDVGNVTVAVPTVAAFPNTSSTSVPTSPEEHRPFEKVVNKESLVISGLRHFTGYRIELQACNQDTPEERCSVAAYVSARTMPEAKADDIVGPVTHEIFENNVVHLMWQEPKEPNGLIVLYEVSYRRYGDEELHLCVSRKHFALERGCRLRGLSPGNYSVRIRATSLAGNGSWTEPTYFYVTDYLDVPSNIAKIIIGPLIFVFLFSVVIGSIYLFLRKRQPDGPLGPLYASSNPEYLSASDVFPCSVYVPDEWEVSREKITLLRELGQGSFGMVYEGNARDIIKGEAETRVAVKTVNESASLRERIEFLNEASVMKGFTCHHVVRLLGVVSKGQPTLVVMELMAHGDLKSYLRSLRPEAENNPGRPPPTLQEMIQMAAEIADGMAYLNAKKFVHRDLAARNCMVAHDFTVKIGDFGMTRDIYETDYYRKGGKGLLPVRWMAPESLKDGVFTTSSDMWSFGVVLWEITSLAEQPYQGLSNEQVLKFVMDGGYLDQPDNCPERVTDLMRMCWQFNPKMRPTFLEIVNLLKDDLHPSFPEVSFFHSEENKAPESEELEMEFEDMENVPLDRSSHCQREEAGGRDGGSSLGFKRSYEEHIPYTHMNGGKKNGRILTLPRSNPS
smiles,measurement,setting,value
O=C1NC(=O)c2c1c1c3ccccc3[nH]c1c1[nH]c3cc(Br)ccc3c21,residual activity,[1],54%
same,residual activity,[2],100%
same,residual activity,[3],98%
same,residual activity,[4],96%
same,residual activity,[5],99%
same,residual activity,[6],89%
same,residual activity,[7],71%
same,residual activity,[8],77%
same,residual activity,[9],100%
same,residual activity,[10],99%
